# PubChem BioAssay (NCATS)
# Values joined by “and” are separate entries in the source; they are usually repeats but may differ in a detail not shown here. Equal entries are not always repeated. Records with an inconclusive call do not appear. A call without a number means that no potency is given here. Where a structure was tested more than once in an assay, its records may differ in their call. Active and inactive are the calls of the source. Unless noted, the call rests on the fitted dose curve; in most records, active means well fitted curve in the direction sought with a large enough effect; inconclusive means small, poorly fitted or top-dose-only effect, or another doubt; inactive means no such curve, though single readings can be large; an effect the other way counts as inactive or inconclusive.
# Experiments:
# [1] = molecular target: ATP-dependent 6-phosphofructokinase (Trypanosoma brucei brucei) (UniProt O15648); experiment: qHTS Assay to Find Inhibitors of T. brucei phosphofructokinase: hit validation (AID 492961);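 further: luminescence reports ADP formed as PFK phosphorylates fructose-6-phosphate with ATP; series mostly up to about 51 µM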
# Summary of the method: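 Measures ADP output of PFK (1.25 nM) at 0.1 mM ATP, 0.5 mM F6P, pH 8.0 TEA buffer with 5 mM MgCl2. No-enzyme wells define full inhibition; uninhibited enzyme wells define zero.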
# [2] = molecular target: D(1A) dopamine receptor (Homo sapiens) (UniProt P21728); experiment: HTS Assay for Allosteric Agonists of the Human D1 Dopamine Receptor: Primary Screen for Potentiators (AID 488982)
# Summary of the method: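 Calcium flux in an inducible, force-coupled HEK293 Trex D1 line (overnight at 30 C): agonist mode is the 180 s kinetic read after compound; potentiator mode is the following 180 s read after dopamine at EC20.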
# [3] = molecular target: D(1A) dopamine receptor (Homo sapiens) (UniProt P21728); experiment: HTS Assay for Allosteric Agonists of the Human D1 Dopamine Receptor: Primary Screen for Antagonists (AID 488983);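 further: calcium flux response to an EC80 dopamine challenge measured with no-wash dye; nearly all actives have a fitted effect of over 65% in size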
# Summary of the method: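 Kinetic fluorescence at 1 cycle/sec tracked intracellular calcium in force-coupled, tetracycline-inducible HEK293 T-REx D1 cells. Loss of response to an EC80 dopamine dose, given 180 s after compound, marked antagonists.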
# [4] = Validation screen for small molecules that induce genotoxicity in human embryonic kidney (HEK293T) cells expressing luciferase-tagged ELG1 (AID 493106)
# Summary of the method: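 Cells were dispensed at 2,000 per well, then 23 nL compound or DMSO was pinned in. After 16 hr at 37 °C and 5% CO2, ONE-Glo reagent was added. Luciferase activity was measured following 30 min at room temperature.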
# [5] = molecular target: ATPase family AAA domain-containing protein 5 (Homo sapiens) (UniProt Q96QE3); experiment: Validation screen for small molecules that inhibit ELG1-dependent DNA repair in human embryonic kidney (HEK293T) cells expressing luciferase-tagged ELG1 (AID 493107);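 further: cells co-treated with the DNA-damaging agent 5-fluorouridine alongside compound; series mostly up to about 46 µM; inhibitors lower the ELG1-luciferase luminescence signal; nearly all actives have a fitted effect of over 70% in size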
# Summary of the method: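 Cells are dispensed in 1536-well format, then 5-fluorouridine and compound are pinned in. After a 16 hr incubation at 37 °C and 5% CO2, ONE-Glo is added and luciferase measured on a CCD imager.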
# [6] = Nrf2 qHTS screen for inhibitors: Validation (AID 493153; active means well fitted inhibition curve with a large enough effect in the main read-out, with a control signal flat, not every such curve was filed as active;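 on activity change, negative = inhibition: A549 cells with ARE-driven firefly luciferase reporter reporting Nrf2 activity; series mostly up to about 46 µM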); conditions: viability change: measured here: cytotoxicity max response
# Summary of the method: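 A549 ARE_Fluc, 5% FBS OPTI-MEM; cpd titration, 18-24 h, 37°C/5% CO2. Read 1: CellTiter-Fluor (Ex 405/Em 525), cytotox. Read 2: luciferase lum, Nrf2 activity.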
# [7] = qHTS for Inhibitors of Cell Surface uPA Generation: Validation Assay (AID 493164);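 further: RAW 264.7 macrophage cells exposed to compound for 18 h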
# Summary of the method: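 ATP-Lite luminescence read-out: ATP remains high when uPA activity-dependent LF translocation into the cytoplasm is blocked. RAW 264.7 cells, 18 h compound exposure at 37 C; 7-point titration, 2.45 nM to 38.3 uM final.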
# [8] = Validation screen for small molecules that induce DNA re-replication in SW480 colon adenocarcinoma cells (AID 504364)
# Summary of the method: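 Image-based qHTS: compounds were incubated with SW480 cells for 48 hr, nuclei stained with Hoechst, and per-nucleus fluorescence intensity scanned to flag cells with excess DNA content.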
# [9] = molecular target: Peptidyl-prolyl cis-trans isomerase NIMA-interacting 1 (Homo sapiens) (UniProt Q13526); experiment: qHTS Validation Assay to Find Inhibitors of Pin1 (AID 504536; active means well fitted inhibition curve with a large enough effect in the polarisation, with a control signal flat, not every such curve was filed as active; the % refers to the polarisation)
# Summary of the method: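 Fluorescence polarization competition: compounds (titration) displace HiFluor-488-labeled Pin1-1b peptide from Pin1 (0.3 uM final) in pH 7.5 HEPES buffer with DTT, 10 min at room temperature; %Activity normalized to no-enzyme wells, curves fitted.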
# [10] = molecular target: Phosphoglycerate kinase, glycosomal (Trypanosoma brucei brucei) (UniProt P07378); experiment: qHTS Validation Assay to Find Inhibitors of Phosphoglycerate Kinase (AID 504547)
# Summary of the method: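 Luminescence end-point (Kinase-Glo Plus, 10 min) after a 60 min room-temperature coupled reaction. GAPDH at 100nM final supplies 1,3-BPG to PGK. Buffer: 100mM TEA pH 7.6, 5mM MgCl2, 0.01% Tween-20. Wells lacking PGK served as controls.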
# [11] = molecular target: phosphoglycerate mutase (Leishmania major) (UniProt Q4Q090); experiment: qHTS Validation Assay to Find Inhibitors of Phosphoglycerate Mutase (AID 504548); further: series mostly up to about 58 µM
# Summary of the method: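 Lm PGAM 1.25nM final; 100 mM TEA pH 7.6, 5 mM MgCl2, 0.01% Tween-20; 45 min RT; Kinase-GloPlus, 10 min; end-point luminescence. Enzyme-free wells as negative controls.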
# [12] = Inducers of the Endoplasmic Reticulum Stress Response (ERSR) in human glioma: Validation (AID 504836)
# Summary of the method: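 ERSR induction read as luciferase luminescence (Bright-Glo, 10 min at room temperature) in stably transfected human U87-MG glioma cells exposed to compounds for 16 h, using GRP78 as sensor.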
# [13] = molecular target: Ubiquitin carboxyl-terminal hydrolase 1 (Homo sapiens) (UniProt O94782); experiment: Inhibitors of USP1/UAF1: Pilot qHTS (AID 504865); further: nearly all actives have a fitted effect of over 35% in size; further: potency means the concentration at half of the fitted maximal effect;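 on activity change, negative = inhibition: rhodamine fluorescence freed from ubiquitin-rhodamine substrate followed over time; top concentration of the series differs between compounds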
# Summary of the method: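 Enzyme-free wells gave the negative control, while test wells held 1nM USP1/UAF1 preincubated with compound for 15 min at room temperature. Ub-Rho at 150nM final started the reaction, and fluorescence at 480/540 nm was recorded kinetically.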
# [14] = qHTS for Inhibitors of ATXN expression: Validation (AID 588378); further: series mostly up to about 57 µM; nearly all actives have a fitted effect of over 75% in size
# Summary of the method: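 After a 2 h attachment and 24 h compound incubation, HEK293-ATXN2-FFLuc wells are read for fluorescence at 405 nm excitation/525 nm emission as a viability measure, then for Bright-Glo luminescence reflecting ATXN2 expression.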
# [15] = molecular target: Galactokinase (Homo sapiens) (UniProt P51570); experiment: qHTS Validation Assay for Inhibitors of Human Galactokinase (GALK) (AID 493189)
# Summary of the method: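 Enzyme activity is inferred from ATP consumption: human GALK phosphorylates galactose (100 uM) using 35 uM ATP for 1 h at room temperature, and luciferase-based Kinase-Glo Plus reports unconsumed ATP.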
# [16] = molecular target: Thyrotropin-releasing hormone receptor (Homo sapiens) (UniProt P34981); experiment: qHTS for Small Molecule Agonists and Allosteric Enhancers of Human TRH Receptor: Validation Screen for Agonists (AID 493127;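 active means calcium activation more than 3 SD above the typical response in the agonist read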;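 further: intracellular calcium rise by fluo-8 fluorescence before TRH EC20 addition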); conditions: TRH receptor agonist cell assay; at 2 µM; stronger effect = higher value
# Summary of the method: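 Compounds are added by online pintool to dye-loaded TRHR cells while fluorescence is recorded every second. A rise in calcium signal during the agonist read marks activation; a later 10 nM TRH addition (EC20) serves the separate enhancer mode.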
# [17] = molecular target: Estrogen receptor (Homo sapiens) (UniProt P03372); experiment: qHTS assay for small molecule antagonists of estrogen receptor alpha signaling (AID 588513; active means well fitted curve in the direction sought with a large enough effect in the signal ratio, with a control signal flat, not every such curve was filed as active; the % refers to the signal ratio)
# Summary of the method: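 Antagonist-mode qHTS in ER-alpha-UAS-bla HEK 293 cells: compound titration, 0.5nM estradiol for 18 h, CCF4 fluorescence, Hill-derived IC50.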
# [18] = molecular target: Estrogen receptor (Homo sapiens) (UniProt P03372); experiment: qHTS assay for small molecule agonists of estrogen receptor alpha signaling (AID 588514; calls by dose curve; further: nearly all actives have a fitted effect of over 70% in size)
# Summary of the method: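 Efficacy is expressed against 20 nM 17-beta-estradiol (100%) and DMSO basal (0%); EC50 from Hill equation. Assay: beta-lactamase reporter in ER-alpha-UAS-bla HEK 293 cells, 18 h compound incubation, CCF4 detection.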
# [19] = molecular target: Tyrosyl-DNA phosphodiesterase 1 (Homo sapiens) (UniProt Q9NUW8); experiment: Confirmation Assay for Inhibitors of Tyrosyl-DNA Phosphodiesterase (TDP1) (AID 489007); conditions: recombinant human TDP1 enzymatic activity, dose-response; further: potency means the concentration at half of the fitted maximal effect; nearly all actives have a fitted effect of over 40% in size
# Summary of the method: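 Compounds are preincubated 15 min at room temperature with 1 nM recombinant human Tdp1. The reaction starts on adding 15 nM FITC-phosphotyrosine DNA substrate, runs 5 min, and is detected by AlphaScreen beads after 10 min.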
# [20] = molecular target: DNA dC->dU-editing enzyme APOBEC-3G (Homo sapiens) (UniProt Q9HC16); experiment: qHTS for inhibitors of Vif-A3G interactions: Validation (AID 588379)
# Summary of the method: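 Yellow fluorescence (Ex 488, Em 500-530) of Vif-coexpressing HeLa A3G-eYFP cells, scanned by Acumen cytometer, reports blocked A3G degradation. Cells plated at 700/well overnight at 37 deg C before compound addition, then a further overnight compound incubation at 37 deg C.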
# Chain of Thyrotropin-releasing hormone receptor (Homo sapiens) (P34981 whole entry, looked up): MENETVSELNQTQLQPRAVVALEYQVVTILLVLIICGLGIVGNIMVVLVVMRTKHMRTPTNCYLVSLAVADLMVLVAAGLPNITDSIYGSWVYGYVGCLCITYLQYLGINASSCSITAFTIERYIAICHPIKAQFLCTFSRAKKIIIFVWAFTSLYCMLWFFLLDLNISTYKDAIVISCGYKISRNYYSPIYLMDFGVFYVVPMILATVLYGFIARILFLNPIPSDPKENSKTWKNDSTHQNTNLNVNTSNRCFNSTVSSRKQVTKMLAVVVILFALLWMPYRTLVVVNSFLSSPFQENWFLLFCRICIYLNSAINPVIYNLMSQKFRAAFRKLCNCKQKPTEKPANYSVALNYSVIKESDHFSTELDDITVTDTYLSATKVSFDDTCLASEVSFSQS
# Chain of Estrogen receptor (Homo sapiens) (P03372 whole entry, looked up): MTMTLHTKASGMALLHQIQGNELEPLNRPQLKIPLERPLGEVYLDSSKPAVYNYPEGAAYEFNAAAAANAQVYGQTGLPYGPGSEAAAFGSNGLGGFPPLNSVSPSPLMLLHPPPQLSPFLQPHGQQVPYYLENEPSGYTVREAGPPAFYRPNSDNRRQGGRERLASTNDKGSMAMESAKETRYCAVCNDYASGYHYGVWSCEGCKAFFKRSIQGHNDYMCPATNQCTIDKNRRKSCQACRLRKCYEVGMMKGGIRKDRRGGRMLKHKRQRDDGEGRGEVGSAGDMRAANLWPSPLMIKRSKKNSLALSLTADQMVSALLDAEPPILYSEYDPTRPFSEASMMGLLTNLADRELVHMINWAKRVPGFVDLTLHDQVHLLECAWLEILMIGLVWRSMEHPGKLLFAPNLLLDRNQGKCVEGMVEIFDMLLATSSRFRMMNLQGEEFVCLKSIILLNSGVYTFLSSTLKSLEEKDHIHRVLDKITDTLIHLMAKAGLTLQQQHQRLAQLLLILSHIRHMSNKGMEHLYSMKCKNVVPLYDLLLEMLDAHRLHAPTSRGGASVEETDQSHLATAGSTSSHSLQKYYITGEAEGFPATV
# Chain of ATP-dependent 6-phosphofructokinase (Trypanosoma brucei brucei) (O15648 whole entry, looked up): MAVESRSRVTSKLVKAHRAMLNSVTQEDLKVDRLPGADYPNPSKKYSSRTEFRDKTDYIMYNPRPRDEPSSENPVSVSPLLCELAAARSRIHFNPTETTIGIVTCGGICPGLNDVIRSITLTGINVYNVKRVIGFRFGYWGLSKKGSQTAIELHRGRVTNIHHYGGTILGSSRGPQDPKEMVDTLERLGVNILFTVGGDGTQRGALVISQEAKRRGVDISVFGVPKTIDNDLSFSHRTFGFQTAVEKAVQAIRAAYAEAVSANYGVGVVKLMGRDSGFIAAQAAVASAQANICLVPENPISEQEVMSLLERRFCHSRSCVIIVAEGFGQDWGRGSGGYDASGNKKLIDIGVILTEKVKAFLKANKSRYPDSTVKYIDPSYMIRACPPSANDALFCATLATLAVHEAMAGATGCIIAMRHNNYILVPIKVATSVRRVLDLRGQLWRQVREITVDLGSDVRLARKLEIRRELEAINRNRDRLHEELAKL
# Chain of Phosphoglycerate kinase, glycosomal (Trypanosoma brucei brucei) (P07378 whole entry, looked up): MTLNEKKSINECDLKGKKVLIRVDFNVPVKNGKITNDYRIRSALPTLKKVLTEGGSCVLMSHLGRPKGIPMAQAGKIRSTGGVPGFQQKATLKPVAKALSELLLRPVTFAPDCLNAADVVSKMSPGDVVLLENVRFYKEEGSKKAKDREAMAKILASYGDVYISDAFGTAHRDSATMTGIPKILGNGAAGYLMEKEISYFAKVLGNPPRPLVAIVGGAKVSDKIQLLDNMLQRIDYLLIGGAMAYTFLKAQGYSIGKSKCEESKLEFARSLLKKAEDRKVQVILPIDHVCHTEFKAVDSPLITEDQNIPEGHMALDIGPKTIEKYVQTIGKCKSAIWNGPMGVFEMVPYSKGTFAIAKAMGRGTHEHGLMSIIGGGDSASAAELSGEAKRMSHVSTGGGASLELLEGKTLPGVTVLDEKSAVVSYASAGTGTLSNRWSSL
# Chain of phosphoglycerate mutase (Leishmania major) (Q4Q090 1-553): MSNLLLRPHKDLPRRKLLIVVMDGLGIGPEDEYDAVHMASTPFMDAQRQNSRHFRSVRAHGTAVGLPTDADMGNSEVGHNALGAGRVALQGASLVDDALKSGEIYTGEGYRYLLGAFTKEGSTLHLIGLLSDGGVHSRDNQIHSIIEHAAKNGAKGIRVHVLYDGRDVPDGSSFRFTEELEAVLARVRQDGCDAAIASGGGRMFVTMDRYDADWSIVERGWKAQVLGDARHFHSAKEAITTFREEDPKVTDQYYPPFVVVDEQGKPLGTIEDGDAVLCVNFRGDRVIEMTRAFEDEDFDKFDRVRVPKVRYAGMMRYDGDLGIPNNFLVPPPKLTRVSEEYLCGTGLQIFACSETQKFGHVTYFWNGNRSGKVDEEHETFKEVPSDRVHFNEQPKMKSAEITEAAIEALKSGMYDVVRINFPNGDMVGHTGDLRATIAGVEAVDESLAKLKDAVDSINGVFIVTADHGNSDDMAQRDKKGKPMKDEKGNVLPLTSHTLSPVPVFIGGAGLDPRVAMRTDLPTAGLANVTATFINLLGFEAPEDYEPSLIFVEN
# Chain of Galactokinase (Homo sapiens) (P51570 whole entry, looked up): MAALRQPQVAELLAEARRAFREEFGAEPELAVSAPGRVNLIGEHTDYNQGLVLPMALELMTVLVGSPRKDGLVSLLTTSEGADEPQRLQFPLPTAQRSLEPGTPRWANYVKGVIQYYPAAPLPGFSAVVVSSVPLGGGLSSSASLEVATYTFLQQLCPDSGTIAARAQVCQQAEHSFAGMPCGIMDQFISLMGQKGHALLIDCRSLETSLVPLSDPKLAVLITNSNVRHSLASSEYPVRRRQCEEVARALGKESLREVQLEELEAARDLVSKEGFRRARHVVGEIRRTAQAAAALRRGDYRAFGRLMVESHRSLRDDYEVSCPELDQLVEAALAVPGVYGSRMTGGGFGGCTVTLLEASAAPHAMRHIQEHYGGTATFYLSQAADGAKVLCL
# Chain of ATPase family AAA domain-containing protein 5 (Homo sapiens) (Q96QE3 whole entry, looked up, the tested form may be a part): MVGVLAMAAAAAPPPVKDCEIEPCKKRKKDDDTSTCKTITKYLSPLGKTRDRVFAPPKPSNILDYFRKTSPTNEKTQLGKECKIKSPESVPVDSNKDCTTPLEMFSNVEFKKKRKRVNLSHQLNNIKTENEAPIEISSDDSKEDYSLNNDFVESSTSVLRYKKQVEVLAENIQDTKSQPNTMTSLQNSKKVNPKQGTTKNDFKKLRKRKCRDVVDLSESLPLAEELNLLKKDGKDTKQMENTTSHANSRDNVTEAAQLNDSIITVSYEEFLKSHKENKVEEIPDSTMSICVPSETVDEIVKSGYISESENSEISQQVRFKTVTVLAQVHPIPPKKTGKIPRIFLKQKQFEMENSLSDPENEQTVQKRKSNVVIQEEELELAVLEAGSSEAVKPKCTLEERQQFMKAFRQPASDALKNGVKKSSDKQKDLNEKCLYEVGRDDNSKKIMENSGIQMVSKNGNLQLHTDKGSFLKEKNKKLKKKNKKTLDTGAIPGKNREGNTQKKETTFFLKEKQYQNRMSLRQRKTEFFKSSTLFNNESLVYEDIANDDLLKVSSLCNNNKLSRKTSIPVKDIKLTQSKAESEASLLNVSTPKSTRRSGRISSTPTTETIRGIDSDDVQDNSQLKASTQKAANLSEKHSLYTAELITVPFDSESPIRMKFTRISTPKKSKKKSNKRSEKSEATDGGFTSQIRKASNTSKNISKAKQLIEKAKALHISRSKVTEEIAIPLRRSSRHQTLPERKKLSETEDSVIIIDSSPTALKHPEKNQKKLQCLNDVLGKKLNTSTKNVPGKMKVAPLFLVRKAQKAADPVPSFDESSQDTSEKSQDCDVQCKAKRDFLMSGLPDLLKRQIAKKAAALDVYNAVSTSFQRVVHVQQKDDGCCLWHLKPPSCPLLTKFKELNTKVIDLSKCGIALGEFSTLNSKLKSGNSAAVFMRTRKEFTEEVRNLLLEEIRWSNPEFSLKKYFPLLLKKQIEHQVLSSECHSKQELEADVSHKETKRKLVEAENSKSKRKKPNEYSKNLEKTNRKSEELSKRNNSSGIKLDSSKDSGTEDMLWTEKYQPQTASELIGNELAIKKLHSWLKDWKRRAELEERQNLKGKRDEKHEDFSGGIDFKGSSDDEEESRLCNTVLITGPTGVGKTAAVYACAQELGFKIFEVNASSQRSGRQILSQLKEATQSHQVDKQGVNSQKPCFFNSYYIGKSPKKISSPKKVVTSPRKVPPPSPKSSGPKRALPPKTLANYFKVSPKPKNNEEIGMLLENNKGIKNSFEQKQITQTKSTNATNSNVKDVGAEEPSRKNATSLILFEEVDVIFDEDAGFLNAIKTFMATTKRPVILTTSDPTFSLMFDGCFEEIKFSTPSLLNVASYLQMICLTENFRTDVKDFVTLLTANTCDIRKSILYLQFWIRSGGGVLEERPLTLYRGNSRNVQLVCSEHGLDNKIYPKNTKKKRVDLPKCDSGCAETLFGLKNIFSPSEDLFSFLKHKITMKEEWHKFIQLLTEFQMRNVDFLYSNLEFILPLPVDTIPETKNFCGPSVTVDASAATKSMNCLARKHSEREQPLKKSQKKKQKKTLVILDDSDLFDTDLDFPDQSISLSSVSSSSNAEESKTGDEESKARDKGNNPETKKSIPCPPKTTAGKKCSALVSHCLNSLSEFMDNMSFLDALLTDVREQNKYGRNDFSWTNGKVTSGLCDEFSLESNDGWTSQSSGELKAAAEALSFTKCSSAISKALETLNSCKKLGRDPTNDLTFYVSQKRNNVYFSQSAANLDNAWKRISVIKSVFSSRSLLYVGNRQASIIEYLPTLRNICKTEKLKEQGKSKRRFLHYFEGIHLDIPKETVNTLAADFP
# Chain of Peptidyl-prolyl cis-trans isomerase NIMA-interacting 1 (Homo sapiens) (Q13526 whole entry, looked up): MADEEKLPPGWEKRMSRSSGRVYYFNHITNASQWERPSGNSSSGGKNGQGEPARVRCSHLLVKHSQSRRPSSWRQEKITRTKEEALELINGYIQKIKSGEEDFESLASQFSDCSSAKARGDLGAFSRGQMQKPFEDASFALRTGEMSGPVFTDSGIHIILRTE
smiles,measurement,setting,value
CC(C)=CC1C(C(=O)OCN2C(=O)C3=C(CCCC3)C2=O)C1(C)C (stereo not given),outcome,[1],inactive
COc1ccc2c(c1OC)C(=O)O[C@H]2[C@@H]1c2cc3c(cc2CCN1C)OCO3,outcome,[2],inactive
same,outcome,[3],inactive
same,outcome,[4],inactive
same,outcome,[5],inactive
same,outcome,[6],inactive
same,viability change,[6],5.02%
same,outcome,[7],inactive
same,outcome,[8],inactive
same,outcome,[9],inactive
same,outcome,[10],inactive
same,outcome,[11],inactive
same,outcome,[12],inactive
same,Potency,[13],inactive
same,outcome,[14],inactive
NC(=O)c1cc([N+](=O)[O-])cc([N+](=O)[O-])c1,outcome,[1],inactive
same,Potency,[13],inactive
CN1C(=O)CCS(=O)(=O)C1c1ccc(Cl)cc1 (stereo not given),outcome,[2],inactive
same,outcome,[3],inactive
same,outcome,[4],inactive
same,outcome,[5],inactive
same,outcome,[6],inactive
same,viability change,[6],-1.88%
same,outcome,[7],inactive
same,outcome,[15],inactive
same,outcome,[8],inactive
same,outcome,[9],inactive
same,outcome,[10],inactive
same,outcome,[11],inactive
same,outcome,[12],inactive
same,Potency,[13],inactive
same,outcome,[14],inactive
O=C(Nc1ccc(Br)cc1)c1cc(Br)cc(Br)c1O,outcome,[1],inactive
c1ccc2c(c1)sc1ccccc12,outcome,[1],inactive
CC(C)N(CCC(C(N)=O)(c1ccccc1)c1ccccn1)C(C)C (stereo not given),outcome,[2],inactive
same,outcome,[3],inactive
same,outcome,[4],inactive
same,outcome,[5],inactive
same,outcome,[6],inactive
same,viability change,[6],0% and 10.1%
same,outcome,[7],inactive
same,outcome,[15],inactive
same,outcome,[8],inactive
same,outcome,[9],inactive
same,outcome,[10],inactive
same,outcome,[11],inactive
same,outcome,[12],inactive
same,Potency,[13],inactive
same,outcome,[14],inactive
O=c1oc2ccccc2c(O)c1Cc1c(O)c2ccccc2oc1=O,outcome,[1],inactive
O=P1(N(CCCl)CCCl)NCCCO1 (stereo not given),outcome,[2],inactive
same,outcome,[3],inactive
same,outcome,[4],inactive
same,outcome,[5],inactive
same,activation,[16],-0.25% (inactive)
same,outcome,[6],inactive
same,viability change,[6],-1.15%
same,outcome,[7],inactive
same,outcome,[15],inactive
same,outcome,[8],inactive
same,outcome,[9],inactive
same,outcome,[10],inactive
same,outcome,[11],inactive
same,outcome,[12],inactive
same,Potency,[13],inactive
same,outcome,[14],inactive
same,outcome,[17],inactive
same,Potency,[18],inactive
CCCCC/C=C\C/C=C\C/C=C\C/C=C\CCCC(=O)NCC(=O)O,outcome,[2],inactive
same,outcome,[3],inactive
same,Potency,[19],28.2 µM (active)
same,outcome,[4],inactive
same,outcome,[5],inactive
same,outcome,[6],inactive
same,viability change,[6],2.11%
same,outcome,[7],inactive
same,outcome,[15],inactive
same,outcome,[8],inactive
same,outcome,[11],inactive
same,outcome,[12],inactive
same,Potency,[13],18.9 µM (active)
same,"activity change, negative = inhibition",[13],-11.7% [at 11.4 µM] (inactive)
same,outcome,[14],inactive
O=C(O)CCCc1ccc(N(CCCl)CCCl)cc1,outcome,[2],inactive
same,outcome,[3],inactive
same,outcome,[4],inactive
same,outcome,[5],inactive
same,activation,[16],-4.56% (inactive)
same,outcome,[7],inactive
same,outcome,[15],inactive
same,outcome,[8],inactive
same,outcome,[9],inactive
same,outcome,[10],inactive
same,outcome,[11],inactive
same,outcome,[12],inactive
same,Potency,[13],inactive
same,outcome,[14],inactive
same,outcome,[17],inactive
same,Potency,[18],inactive
CCC1(c2ccc(N)cc2)CCC(=O)NC1=O (stereo not given),outcome,[2],inactive
same,outcome,[3],inactive
same,outcome,[4],inactive
same,outcome,[5],inactive
same,activation,[16],1.56% (inactive)
same,outcome,[6],inactive
same,viability change,[6],1.18%
same,outcome,[7],inactive
same,outcome,[15],inactive
same,outcome,[8],inactive
same,outcome,[10],inactive
same,outcome,[11],inactive
same,outcome,[12],inactive
same,Potency,[13],inactive
same,outcome,[14],inactive
CN1CCC(O)(c2ccc(F)cc2)C(C(=O)c2ccc(F)cc2)C1 (stereo not given),outcome,[1],inactive
same,Potency,[13],inactive
Cc1ncsc1CCCl,outcome,[3],inactive
same,outcome,[1],inactive
same,outcome,[4],inactive
same,outcome,[5],inactive
same,outcome,[6],inactive
same,viability change,[6],6.84%
same,outcome,[7],inactive
same,outcome,[9],inactive
same,outcome,[10],inactive
same,outcome,[11],inactive
same,outcome,[12],inactive
same,Potency,[13],inactive
same,outcome,[14],inactive
same,outcome,[20],inactive
NNc1ccccc1,outcome,[1],inactive
same,Potency,[13],inactive
NC(=O)CC[C@@H]1NC(=O)[C@H](Cc2ccccc2)NC(=O)[C@H](Cc2ccc(O)cc2)NC(=O)[C@@H](N)CSSC[C@@H](C(=O)N2CCC[C@H]2C(=O)N[C@@H](CCCN=C(N)N)C(=O)NCC(N)=O)NC(=O)[C@H](CC(N)=O)NC1=O,outcome,[1],inactive
Clc1ccc2c(c1)C(c1ccccc1)=NCc1nncn1-2,outcome,[1],inactive
same,Potency,[13],inactive
